Assay results taken from PubChem BioAssay AID2599 (Sanford-Burnham Center for Chemical Genomics, 2010).
Out of some 330,000 compounds screened, about 5,800 (1.8%) were called active.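 Rule for the calls: active = inhibition above about 50% at the single tested dose (limit read from the data); inactive = the rest.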 The sample as a whole holds a higher share of actives than the screen did.

target: Sentrin-specific protease 6 (Homo sapiens) (UniProt Q9GZR1); experiment: inhibition of human SENP6 catalytic domain – biochemical, luminescence, uHTS, primary screen (AID 2599); conditions: Recombinant SENP6 catalytic domain, aminoluciferin luminescence; at 10 µM; hits give high values;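 note: plate controls were DMSO wells with enzyme for no effect and DMSO wells lacking enzyme for full effect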
Sequence (Q9GZR1 628-1112 limits assumed): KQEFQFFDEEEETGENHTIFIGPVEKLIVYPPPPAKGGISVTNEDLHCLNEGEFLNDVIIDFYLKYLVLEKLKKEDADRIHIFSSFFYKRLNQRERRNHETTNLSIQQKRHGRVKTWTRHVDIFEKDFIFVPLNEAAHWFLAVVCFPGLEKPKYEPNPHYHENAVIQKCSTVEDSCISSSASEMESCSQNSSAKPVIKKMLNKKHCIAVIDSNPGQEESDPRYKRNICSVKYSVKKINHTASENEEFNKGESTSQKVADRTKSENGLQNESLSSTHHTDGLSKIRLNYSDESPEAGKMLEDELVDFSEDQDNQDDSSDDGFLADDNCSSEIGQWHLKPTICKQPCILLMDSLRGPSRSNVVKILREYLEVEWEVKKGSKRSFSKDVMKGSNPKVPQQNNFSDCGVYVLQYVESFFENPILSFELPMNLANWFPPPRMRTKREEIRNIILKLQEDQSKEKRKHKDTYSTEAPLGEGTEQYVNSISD

inhibition, active:
COc1cccc(OCC(O)CNC(=O)c2oc3c(C)c(C)ccc3c2C)c1 (centres undefined) 95.6%
CCc1ccc(NC(=O)C(=O)NNC(=O)c2cccs2)cc1 85.8%
Cc1ccc(S(=O)(=O)C(C#N)c2nc3ccccc3nc2N2CCCC2)cc1C (centres undefined) 75.9%
O=[N+]([O-])c1ccc(C=Nc2ccc(Cl)cc2Cl)s1 57.5%
Clc1ccc(Nc2ccc3ccccc3n2)cc1 89.2%
O=C(ON=C1CCN(S(=O)(=O)c2ccccc2)CC1)c1ccc(Cl)cc1 55.9%
Cc1nc(NC(=O)c2ccc3c(c2)OCCO3)ccc1Br 70.9%
O=C(Nc1nnc(S(=O)(=O)N2CCCCCC2)s1)c1cccc(Br)c1 75.4%
Nc1ccc(-c2nnc(-c3ccc(-c4ccccc4)cc3)o2)cc1 53.4%
Cc1[nH][nH]c(=O)c1C(c1ccc(-c2ccc(Cl)cc2)o1)c1c(C)[nH][nH]c1=O 53.1%

inhibition, inactive:
CSc1ccc(/C=N\NC(=O)CC(=O)NC(C)C)cc1 -5.21%
CCCC(=O)N(CCN1CCOCC1)c1nc2ccc(OCC)cc2s1 -4.24%
CCOC(=O)c1ccc(Nc2cc(C)nc3nc(C)nn23)cc1 3.17%
O=C(COC(=O)c1ccc2c(c1)OCCO2)NCc1ccccc1Cl 3.1%
CCOC(=O)c1cc2cc3ccccc3cc2oc1=O 13.2%
CCOc1ccc(CN2CCN(CCCc3ccccc3)C(CCO)C2)cc1 (centres undefined) 9.84%
O=C(c1ccc2nc(N3CCOCC3)sc2c1)N1CCN(c2ccc(Cl)cc2)CC1 -6.6%
CCOC(=O)C(C)n1cnc2sc(C)c(C)c2c1=O (centres undefined) -17.3%
COc1ccc(C2=NN(c3nc4ccccc4s3)C(=O)C2)cc1 2.49%
CN(C)c1nnnn1-c1ccc(Cl)cc1 2.68%
CCOc1ccc(S(=O)(=O)N2CCC(C(=O)OCc3ccc(OC)cc3)CC2)cc1 -11.1%
N#Cc1cc([N+](=O)[O-])ccc1Oc1cccc(/C=N/NC(=O)c2ccc(Cl)cc2)c1 -30.8%
Cc1cccc(C)c1Nc1nnc(SCC(=O)Nc2sccc2C#N)s1 22.6%
O=C(c1cnccn1)N1CCN(S(=O)(=O)c2cccc(Cl)c2)CC1 -6.78%
O=c1c(-c2ccccc2Cl)c[nH]n1-c1ccccc1 5.63%
COC(=O)C1=C(C)N(C)C(=S)NC1c1cc(OC)ccc1OC (centres undefined) 6.54%
Cc1cccc(OCC(=O)Nc2ccc(C(=O)O)cc2NC(=O)COc2cccc(C)c2)c1 10.8%
O=C(NC1CC1)c1ccc(-c2ccccc2)cc1 -15.5%
CCOc1ccccc1C(=O)NC1CC2CCCC(C1)N2Cc1ccccc1 (centres undefined) 7.09%
Cc1ccnc(-n2sc3ccccc3c2=O)n1 2.11%
NS(=O)(=O)c1ccc(-c2ccc(/C=C3\SC(=O)NC3=O)o2)cc1 -21.1%
Cc1noc(C)c1/C=N/Nc1ccc2ccccc2n1 -42.7%
COC(=O)c1c(NC(=O)c2ccccc2F)sc2c1C(C(=O)OC)CC2 (centres undefined) -5.07%
Cc1nc(NC(=O)c2cccc(Cl)c2)sc1-c1csc(Nc2cccc(Cl)c2)n1 20%
CNC(=O)c1cc2c(ccc3ccccc32)oc1=N 6.2%
CCCc1ccc(OCC(O)CN2CCN(CCO)CC2)cc1 (centres undefined) 5.43%
CN(C(=O)c1ccccc1)c1nccnc1C#N 11.5%
COc1ccc(-c2csc(NC(=O)COC(=O)Cc3ccc(Cl)cc3Cl)n2)cc1 20.8%
O=c1cc(Cl)c2ccccc2n1-c1ccccc1 -18.3%
COc1ccccc1NC(=O)CCSc1nnc(-c2ccc(O)cc2)o1 -8.69%
O=C(Cc1ccccc1)Nc1c(Cl)ccc2nsnc12 -21.2%
Nc1cccc(CCc2nc3ccccc3[nH]2)c1 -9.91%
O=C(O)c1ccc(/C=N/Nc2nc(N3CCCCC3)nc(N3CCCCC3)n2)cc1 -7.28%
COc1ccc([N+](=O)[O-])cc1N(CC(=O)Nc1ccccc1C(=O)N1CCOCC1)S(C)(=O)=O -14.4%
COCCCNC(=O)CN1CCN(Cc2ccccc2Cl)C1=O -5.23%
Cc1sc2ncn(CC(=O)NCCCC(=O)NCc3ccc(F)cc3)c(=O)c2c1C -35.1%
COC(=O)c1cccc(C(=O)N2CCCC(Nc3ccc4c(c3)OCCO4)C2)c1 (centres undefined) 8.68%
CC(=O)Nc1ccccc1NC(=O)c1cc(C)cc(C)c1 3.76%
COc1cccc(N2CC(NC(=O)c3ccc4ccccc4c3)CC2=O)c1 (centres undefined) -9.84%
